Measured values from PubChem BioAssay (EPA / NIEHS).
Where “and” joins values, the source holds several entries; their conditions need not be identical. Equal values may be shown once. Results filed as inconclusive are left out. More than one record can exist for a structure, and the calls need not agree. Calls of active or inactive are those of the source. How the source made its calls, unless noted: active means hit-call score of the fitted dose curve at least 0.9, where 1 is the maximum; inconclusive means response in the unintended direction; inactive means score below 0.9.

Columns and labels:
[1] = ATG_M_19_TRANS: Attagene TRANS-FACTORIAL HepG2 Assay for M19 Transcription Factor (Internal Marker) (AID 2282974); settings: HepG2 Attagene TRANS-FACTORIAL M19 internal marker reporter
Outline: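 Fluorescence of 6-FAM-labelled reporter cDNA fragments, separated by capillary electrophoresis, served as the readout. These derived from HepG2 cells carrying transfected GAL4-UAS reporter units after 24 h dosing, with DMSO as negative control.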

[2] = molecular target: Oxysterols receptor LXR-alpha (Homo sapiens) (UniProt Q13133); test: ATG_LXRa_TRANS: Attagene TRANS-FACTORIAL HepG2 Assay for human Liver X Receptor alpha (LXRa) (AID 2282980); settings: HepG2 Attagene TRANS reporter, LXRa transactivation
Outline: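 Chemical-induced reporter mRNA measured by RT-PCR with fluorescent labelling and capillary electrophoresis after 24 h dosing of transiently transfected HepG2 cells expressing exogenous NR-Gal4 chimeras; increases scored against DMSO baseline.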

[3] = molecular target: Oxysterols receptor LXR-beta (Homo sapiens) (UniProt P55055); test: ATG_LXRb_TRANS: Attagene TRANS-FACTORIAL HepG2 Assay for human Liver X Receptor beta (LXRb) (AID 2282981); settings: HepG2 Attagene TRANS GAL4-LXRb reporter, mRNA
Outline: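 HepG2 cells transiently transfected with multiple reporter transcription units carrying chimeric NR-Gal4 proteins acting on GAL4-UAS reporters; compound exposure 24 h. Reporter mRNA quantified by RT-PCR, 6-FAM labelling, HpaI digestion and capillary electrophoresis; gain of signal versus DMSO.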

[4] = molecular target: Nuclear receptor subfamily 4 group A member 2 (Homo sapiens) (UniProt P43354); test: ATG_NURR1_TRANS: Attagene TRANS-FACTORIAL HepG2 Assay for human Nuclear Receptor Related Protein 1 (NURR1) (AID 2282985); settings: HepG2 Attagene TRANS reporter, mRNA readout
Outline: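 HepG2 cells transiently transfected with GAL4-UAS reporter units and chimeric NR-Gal4 constructs; chemical exposure 24 h. Reporter mRNA quantified by RT-PCR, fluorescent labelling and capillary electrophoresis; gain of signal fitted relative to DMSO baseline.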

[5] = molecular target: human Peroxisome Proliferator-activated Receptor alpha (PPARa), PPARA (gene 5465) (UniProt Q07869); test: ATG_PPARa_TRANS: Attagene TRANS-FACTORIAL HepG2 Assay for human Peroxisome Proliferator-activated Receptor alpha (PPARa) (AID 2283001);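 on AC50: potency for gain of reporter signal over DMSO so agonist or activator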
Outline: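 HepG2 cells transiently transfected with multiplexed GAL4-UAS reporter units and chimeric NR-Gal4 constructs were dosed for 24 h. Reporter mRNA was measured by RT-PCR with fluorescent labelling and capillary electrophoresis; gain of signal fitted against DMSO.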

[6] = molecular target: human Peroxisome Proliferator-activated Receptor delta (PPARd), PPARD (gene 5467) (UniProt Q03181); test: ATG_PPARd_TRANS: Attagene TRANS-FACTORIAL HepG2 Assay for human Peroxisome Proliferator-activated Receptor delta (PPARd) (AID 2283002)
Outline: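 Multiplexed trans-activation format: HepG2 liver cells expressing exogenous NR-Gal4 chimeras and GAL4-UAS reporters were exposed for 24 h. Reporter mRNA was detected by RT-PCR with capillary electrophoresis fluorescence; activity fitted as gain of signal relative to DMSO.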

[7] = molecular target: human RAR-related Orphan Receptor gamma (RORg), RORC (gene 6097) (UniProt P51449); test: ATG_RORg_TRANS: Attagene TRANS-FACTORIAL HepG2 Assay for human RAR-related Orphan Receptor gamma (RORg) (AID 2283011);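 on AC50: potency for induction of reporter transcripts above DMSO so activators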
Outline: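 Reporter transcripts from a transfected RORg-GAL4 chimera in HepG2 cells were quantified 24 h after dosing by RT-PCR, 6-FAM labelling, HpaI digestion and capillary electrophoresis; increases over DMSO baseline were fitted.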

[8] = molecular target: human Thyroid Receptor alpha (THRa1), THRA (gene 7067) (UniProt P10827); test: ATG_THRa1_TRANS: Attagene TRANS-FACTORIAL HepG2 Assay for human Thyroid Receptor alpha (THRa1) (AID 2283014)
Outline: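 Transcripts from GAL4-UAS-driven reporters, measured after 24 h compound exposure by RT-PCR plus capillary electrophoresis of 6-FAM-labeled fragments, were fitted for gain of signal relative to DMSO. Cells: transiently transfected HepG2 expressing NR-Gal4 chimeras.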

[9] = molecular target: Peroxisome proliferator-activated receptor gamma (Homo sapiens) (UniProt P37231); test: OT_PPARg_PPARgSRC1_0480: Odyssey Thera (OT) 8-hour Protein-Complementation Assay for Peroxisome Proliferator-activated Receptor Gamma / SRC-1 Co-activator (AID 2283387);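 further: nuclear to cytoplasmic split Venus YFP fluorescence ratio reporting PPARg SRC-1 interaction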
Outline: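 Split-YFP (IFP1/IFP2) PPARg/SRC-1 reporter, HEK293T, 37 °C, 5% CO2; 8 h compound; formaldehyde fix + Draq5; high-content imaging, N/C ratio, ≥350 cells/image, positive direction vs DMSO.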

[10] = molecular target: Peroxisome proliferator-activated receptor gamma (Homo sapiens) (UniProt P37231); test: OT_PPARg_PPARgSRC1_1440: Odyssey Thera (OT) 24-hour Protein-Complementation Assay for Peroxisome Proliferator-activated Receptor Gamma/ SRC-1 Co-activator (AID 2283388);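 further: nuclear to cytoplasmic ratio of reconstituted Venus YFP fluorescence in fixed imaged cells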
Outline: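 Readout is the 488 nm N/C fluorescence ratio from fixed, Draq5-stained HEK293T cells after 24 h compound exposure. Cells carried transiently transfected PPARg and SRC-1 fused to Venus fragments, transfected 48 h before treatment.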

[11] = TOX21_p53_BLA_p2_viability: Viability Assessment in the Tox21 HCT-116 p53 Agonism Beta-lactamase Assay, Phase 2 (AID 2283591);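 further: compound exposure lasted 16 h at 37 °C; actives lower the ATP signal meaning cytotoxicity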
Outline: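 HCT-116 p53-bla cells (4000/well) rested 5 h at 37C, then received compounds in DMSO (217-fold dilution) for 16 h at 37C, 5% CO2. After the CCF4 read, CellTiter-Glo was added; ATP luminescence was read after 30 min at room temperature.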

[12] = molecular target: Cellular tumor antigen p53 (Homo sapiens) (UniProt P04637); test: TOX21_p53_BLA_p2_ratio: Tox21 HCT-116 p53 Agonism Beta-lactamase Assay, Ratio, Phase 2 (AID 2283592)
Outline: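 Gain-of-signal p53 agonism was scored from the beta-lactamase FRET ratio (460/530 nm, 405 nm excitation) in HCT116 cells treated 16 h at 37C, 5% CO2, with DMSO serving as negative control and baseline.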

[13] = TOX21_p53_BLA_p3_viability: Viability Assessment in the Tox21 HCT-116 p53 Agonism Beta-lactamase Assay, Phase 3 (AID 2283593);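 further: cells exposed to compound for 16 h before reading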
Outline: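 HCT-116 cells (4000/well) rested 5 h at 37C, then got DMSO compounds by pin tool (217-fold dilution) for 16 h at 37C, 5% CO2. After the bla read, CellTiter-Glo was added and luminescence read at 30 min, room temperature.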

[14] = TOX21_p53_BLA_p4_viability: Viability Assessment in the Tox21 HCT-116 p53 Agonism Beta-lactamase Assay, Phase 4 (AID 2283597);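 further: hits lower the luminescence signal meaning cytotoxicity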
Outline: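 Following a 16 h exposure at 37C, the treated HCT116 wells were first read for the FRET ratio. They were then lysed with CellTiter-Glo, and ATP luminescence was recorded after 30 min at room temperature.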

[15] = TOX21_p53_BLA_p5_viability: Viability Assessment in the Tox21 HCT-116 p53 Agonism Beta-lactamase Assay, Phase 5 (AID 2283600)
Outline: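 After the 460/530 nm beta-lactamase measurement, the wells received an ATP-detection luciferase reagent; signal was read 30 min later at RT. Compound treatment lasted 16 h on cells pre-incubated 5 h post-seeding.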

[16] = ACEA_ER_AUC_viability: ACEA Biosciences xCELLigence Real-Time Cell Analysis on Estrogen Receptor Agonism for Viability (AID 2283782);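 further: continuous compound exposure with impedance area under curve over 80 h; hit means loss of impedance signal meaning reduced cell growth or viability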
Outline: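 T-47D human breast cells in phenol red-free RPMI1640 with 10% charcoal-stripped FBS were dosed with an 8-point 1:4 dilution series from 100 uM top final concentration, in duplicate. Impedance-based growth was followed for 80 h; AUC analysed versus DMSO.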

[17] = molecular target: Bile acid receptor (Homo sapiens) (UniProt Q96RI1); test: ATG_IR1_CIS: Attagene CIS-FACTORIAL HepG2 Assay for human Nuclear Receptor Subfamily 1 Group H Member 4 (NR1H4), IR1 submotif (AID 2282946; active means hit-call score of the fitted dose curve at least 0.9, where 1 is the maximum; inactive means score below 0.9); settings: IR1 reporter transcription, actives raise or lower the signal
Outline: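 Transient MRTU transfection, HepG2; 24 h dosing; RNA → RT-PCR → 6-FAM primer extension → HpaI digest → capillary electrophoresis fluorescence. Gain/loss of signal fitted relative to DMSO.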

[18] = molecular target: Nuclear receptor subfamily 1 group I member 3 (Homo sapiens) (UniProt Q14994); test: ATG_CAR_TRANS: Attagene TRANS-FACTORIAL HepG2 Assay for human Constitutive Androstane Receptor (CAR) (AID 2282969); settings: HepG2 Attagene TRANS-FACTORIAL CAR reporter;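 further: activators raise reporter mRNA above DMSO so AC50 marks induction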
Outline: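 HepG2 cells transiently transfected with multiplexed GAL4-UAS reporter units expressing chimeric NR-Gal4 proteins; compound exposure 24 h. Reporter mRNA measured by RT-PCR, 6-FAM labelling, HpaI digestion and capillary electrophoresis; gain-of-signal fitted against DMSO baseline.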

[19] = ATG_GAL4_TRANS: Attagene TRANS-FACTORIAL HepG2 Assay for GAL4 (Internal Marker) (AID 2282976); settings: HepG2 Attagene TRANS GAL4 internal marker reporter
Outline: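 In transfected human HepG2 liver cells dosed 24 h, GAL4 reporter mRNA serves as a baseline marker. Detection by RT-PCR with fluorescent capillary electrophoresis, activity fitted upward relative to DMSO.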

[20] = molecular target: human Vitamin D Receptor (VDR), VDR (gene 7421) (UniProt P11473); test: ATG_VDR_TRANS: Attagene TRANS-FACTORIAL HepG2 Assay for human Vitamin D Receptor (VDR) (AID 2283022)
Outline: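 Transactivation by an exogenous VDR-Gal4 chimera in transiently transfected HepG2 cells was measured as reporter transcript level 24 hours after chemical treatment. RT-PCR products were analysed by capillary electrophoresis and fitted in the positive direction relative to DMSO.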

Measured: AC50

Chain of Cellular tumor antigen p53 (Homo sapiens) (P04637 whole entry, looked up): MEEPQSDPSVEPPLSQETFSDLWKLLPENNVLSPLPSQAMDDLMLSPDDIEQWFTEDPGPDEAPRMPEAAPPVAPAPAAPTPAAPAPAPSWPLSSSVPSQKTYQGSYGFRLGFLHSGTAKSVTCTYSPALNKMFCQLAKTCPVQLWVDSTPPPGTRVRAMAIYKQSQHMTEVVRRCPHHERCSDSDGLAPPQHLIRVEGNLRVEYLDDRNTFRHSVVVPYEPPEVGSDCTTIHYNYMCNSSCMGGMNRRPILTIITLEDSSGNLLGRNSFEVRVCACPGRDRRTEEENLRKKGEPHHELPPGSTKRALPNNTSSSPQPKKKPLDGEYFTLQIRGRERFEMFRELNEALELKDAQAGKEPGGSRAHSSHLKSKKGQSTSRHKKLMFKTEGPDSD
Chain of human RAR-related Orphan Receptor gamma (RORg), RORC (gene 6097) (P51449 whole entry, looked up, the tested form may be a part): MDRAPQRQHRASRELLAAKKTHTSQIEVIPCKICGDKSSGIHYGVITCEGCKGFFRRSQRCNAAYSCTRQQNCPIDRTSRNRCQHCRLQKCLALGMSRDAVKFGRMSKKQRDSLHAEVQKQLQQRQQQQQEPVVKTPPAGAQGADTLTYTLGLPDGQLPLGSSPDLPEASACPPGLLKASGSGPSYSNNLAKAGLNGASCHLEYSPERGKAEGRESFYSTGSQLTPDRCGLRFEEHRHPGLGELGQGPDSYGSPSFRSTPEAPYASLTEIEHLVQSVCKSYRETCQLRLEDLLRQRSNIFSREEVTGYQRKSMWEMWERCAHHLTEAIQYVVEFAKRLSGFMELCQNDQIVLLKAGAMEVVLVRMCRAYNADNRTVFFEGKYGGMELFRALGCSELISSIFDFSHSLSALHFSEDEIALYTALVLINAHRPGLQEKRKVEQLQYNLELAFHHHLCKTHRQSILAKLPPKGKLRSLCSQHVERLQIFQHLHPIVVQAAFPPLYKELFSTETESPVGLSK
Chain of Oxysterols receptor LXR-alpha (Homo sapiens) (Q13133 whole entry, looked up, the tested form may be a part): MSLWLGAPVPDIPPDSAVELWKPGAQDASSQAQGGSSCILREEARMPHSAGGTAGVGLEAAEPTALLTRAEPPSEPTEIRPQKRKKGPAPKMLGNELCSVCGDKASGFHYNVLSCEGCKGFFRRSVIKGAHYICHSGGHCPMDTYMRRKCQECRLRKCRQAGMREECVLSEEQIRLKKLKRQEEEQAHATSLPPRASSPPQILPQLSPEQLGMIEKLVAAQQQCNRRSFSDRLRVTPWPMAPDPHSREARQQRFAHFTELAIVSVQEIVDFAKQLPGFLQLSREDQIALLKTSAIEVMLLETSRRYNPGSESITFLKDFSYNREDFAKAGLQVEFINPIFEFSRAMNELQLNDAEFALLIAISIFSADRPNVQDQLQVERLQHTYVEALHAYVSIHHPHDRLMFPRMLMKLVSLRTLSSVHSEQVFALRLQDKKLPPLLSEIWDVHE
Chain of Peroxisome proliferator-activated receptor gamma (Homo sapiens) (P37231 whole entry, looked up, the tested form may be a part): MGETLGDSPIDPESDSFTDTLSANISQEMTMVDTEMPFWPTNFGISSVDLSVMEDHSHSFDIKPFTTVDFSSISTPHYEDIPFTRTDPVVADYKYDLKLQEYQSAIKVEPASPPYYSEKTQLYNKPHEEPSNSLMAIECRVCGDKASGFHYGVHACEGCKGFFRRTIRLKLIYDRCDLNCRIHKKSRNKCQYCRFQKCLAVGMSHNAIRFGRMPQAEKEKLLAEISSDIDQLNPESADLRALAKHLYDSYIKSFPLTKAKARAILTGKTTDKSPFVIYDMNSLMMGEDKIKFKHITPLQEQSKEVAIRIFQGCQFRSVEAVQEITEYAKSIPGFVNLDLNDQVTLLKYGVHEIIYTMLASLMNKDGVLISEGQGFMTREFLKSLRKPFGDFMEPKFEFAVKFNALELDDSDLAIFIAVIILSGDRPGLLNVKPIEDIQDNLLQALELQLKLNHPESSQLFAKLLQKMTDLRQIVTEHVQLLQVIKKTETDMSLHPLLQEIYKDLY
Chain of human Thyroid Receptor alpha (THRa1), THRA (gene 7067) (P10827 whole entry, looked up, the tested form may be a part): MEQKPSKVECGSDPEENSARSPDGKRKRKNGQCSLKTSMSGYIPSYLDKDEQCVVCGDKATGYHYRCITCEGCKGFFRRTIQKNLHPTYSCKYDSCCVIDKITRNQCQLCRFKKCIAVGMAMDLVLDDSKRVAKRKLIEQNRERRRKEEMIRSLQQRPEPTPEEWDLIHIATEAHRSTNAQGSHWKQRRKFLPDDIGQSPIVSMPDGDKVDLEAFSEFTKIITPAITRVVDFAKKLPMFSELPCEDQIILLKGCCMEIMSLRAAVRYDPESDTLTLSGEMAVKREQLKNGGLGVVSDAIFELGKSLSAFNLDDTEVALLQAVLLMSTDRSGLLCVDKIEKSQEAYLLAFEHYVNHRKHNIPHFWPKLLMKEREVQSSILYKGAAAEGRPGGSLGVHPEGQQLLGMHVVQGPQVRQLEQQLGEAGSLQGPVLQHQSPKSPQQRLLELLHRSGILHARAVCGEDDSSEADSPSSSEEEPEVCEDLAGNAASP
Chain of human Peroxisome Proliferator-activated Receptor alpha (PPARa), PPARA (gene 5465) (Q07869 whole entry, looked up, the tested form may be a part): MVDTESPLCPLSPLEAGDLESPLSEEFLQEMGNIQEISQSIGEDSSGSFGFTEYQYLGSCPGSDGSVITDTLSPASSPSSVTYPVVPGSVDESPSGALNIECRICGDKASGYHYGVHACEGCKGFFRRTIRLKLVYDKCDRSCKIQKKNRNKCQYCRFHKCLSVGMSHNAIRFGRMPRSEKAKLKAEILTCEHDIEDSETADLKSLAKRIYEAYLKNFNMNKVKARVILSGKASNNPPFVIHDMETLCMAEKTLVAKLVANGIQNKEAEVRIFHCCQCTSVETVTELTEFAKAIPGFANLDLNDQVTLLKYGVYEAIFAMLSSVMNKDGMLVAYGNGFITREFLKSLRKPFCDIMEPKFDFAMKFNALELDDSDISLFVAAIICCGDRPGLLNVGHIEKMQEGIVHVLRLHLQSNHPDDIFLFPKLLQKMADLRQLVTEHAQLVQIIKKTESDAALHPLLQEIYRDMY
Chain of Oxysterols receptor LXR-beta (Homo sapiens) (P55055 whole entry, looked up, the tested form may be a part): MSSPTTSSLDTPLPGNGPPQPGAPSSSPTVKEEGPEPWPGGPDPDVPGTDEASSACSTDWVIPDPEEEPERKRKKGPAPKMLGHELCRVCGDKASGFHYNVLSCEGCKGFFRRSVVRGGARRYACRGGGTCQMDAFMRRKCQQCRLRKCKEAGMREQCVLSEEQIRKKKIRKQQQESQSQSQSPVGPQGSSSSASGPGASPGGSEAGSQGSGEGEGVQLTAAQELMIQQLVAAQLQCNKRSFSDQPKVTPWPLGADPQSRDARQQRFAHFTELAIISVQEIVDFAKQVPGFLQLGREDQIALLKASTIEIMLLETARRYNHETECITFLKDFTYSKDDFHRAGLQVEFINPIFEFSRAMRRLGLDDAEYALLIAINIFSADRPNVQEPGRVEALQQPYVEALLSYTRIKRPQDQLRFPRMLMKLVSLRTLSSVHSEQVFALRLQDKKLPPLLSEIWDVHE
Chain of Nuclear receptor subfamily 4 group A member 2 (Homo sapiens) (P43354 whole entry, looked up, the tested form may be a part): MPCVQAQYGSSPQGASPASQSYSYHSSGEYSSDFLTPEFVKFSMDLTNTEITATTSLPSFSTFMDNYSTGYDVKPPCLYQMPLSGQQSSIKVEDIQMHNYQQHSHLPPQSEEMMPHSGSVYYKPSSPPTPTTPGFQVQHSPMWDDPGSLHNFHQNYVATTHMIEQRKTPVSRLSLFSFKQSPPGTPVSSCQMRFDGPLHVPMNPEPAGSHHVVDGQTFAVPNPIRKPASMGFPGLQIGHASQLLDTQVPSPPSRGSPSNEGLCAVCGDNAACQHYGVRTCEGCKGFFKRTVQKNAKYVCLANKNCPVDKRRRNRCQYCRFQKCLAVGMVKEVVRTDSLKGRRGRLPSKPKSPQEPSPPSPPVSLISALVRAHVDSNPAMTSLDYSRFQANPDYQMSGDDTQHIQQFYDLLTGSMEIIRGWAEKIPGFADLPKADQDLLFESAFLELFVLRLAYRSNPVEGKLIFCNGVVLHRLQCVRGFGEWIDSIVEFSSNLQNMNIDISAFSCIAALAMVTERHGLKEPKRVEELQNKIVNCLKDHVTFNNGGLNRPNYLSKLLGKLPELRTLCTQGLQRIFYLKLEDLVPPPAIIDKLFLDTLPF
Chain of Nuclear receptor subfamily 1 group I member 3 (Homo sapiens) (Q14994 whole entry, looked up, the tested form may be a part): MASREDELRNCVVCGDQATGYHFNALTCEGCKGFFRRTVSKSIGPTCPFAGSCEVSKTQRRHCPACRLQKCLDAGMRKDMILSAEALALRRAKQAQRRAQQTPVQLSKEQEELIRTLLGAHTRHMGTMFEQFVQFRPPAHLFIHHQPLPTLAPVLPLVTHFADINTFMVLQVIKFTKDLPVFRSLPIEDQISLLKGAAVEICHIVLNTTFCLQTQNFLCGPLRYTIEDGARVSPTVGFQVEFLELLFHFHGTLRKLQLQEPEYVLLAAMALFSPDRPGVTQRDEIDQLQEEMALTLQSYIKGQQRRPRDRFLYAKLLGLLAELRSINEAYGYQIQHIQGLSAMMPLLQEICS
Chain of human Peroxisome Proliferator-activated Receptor delta (PPARd), PPARD (gene 5467) (Q03181 whole entry, looked up, the tested form may be a part): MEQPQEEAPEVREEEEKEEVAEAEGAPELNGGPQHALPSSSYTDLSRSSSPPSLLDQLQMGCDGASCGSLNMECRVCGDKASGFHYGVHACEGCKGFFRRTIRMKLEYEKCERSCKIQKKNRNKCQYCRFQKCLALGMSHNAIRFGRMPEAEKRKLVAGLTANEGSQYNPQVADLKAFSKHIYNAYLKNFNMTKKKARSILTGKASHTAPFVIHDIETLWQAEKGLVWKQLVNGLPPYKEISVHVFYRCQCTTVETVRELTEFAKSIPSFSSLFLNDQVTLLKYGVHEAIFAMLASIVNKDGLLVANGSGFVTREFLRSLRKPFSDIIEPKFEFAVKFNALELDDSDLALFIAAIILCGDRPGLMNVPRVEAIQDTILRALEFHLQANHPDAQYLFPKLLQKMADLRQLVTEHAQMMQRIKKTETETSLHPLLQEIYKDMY

O=C(CCl)c1ccccc1
active: [5] 50.2 µM | [7] 62 µM | [8] 55.9 µM | [16] 10.9 µM
not listed: [17] | [18] | [19] | [20]
inactive: all other assays above

CC(O)CN(CC(C)O)CC(C)O (stereo not drawn)
not listed: [4] | [6] | [9] | [10] | [13] | [19] | [20]
inactive: all other assays above

[CH3][Sn]([Cl])([Cl])[Cl]
inactive: [18] | [2] | [7] | [11]

S=c1[nH]c2ccccc2[nH]1
inactive: [18] | [19] | [4] | [5] | [11] | [13] | [14] | [15] | [16]

CC(C)(c1cc(Cl)c(O)c(Cl)c1)c1cc(Cl)c(O)c(Cl)c1
inactive: [1] | [3] | [6] | [8] | [20] | [9] | [10] | [13] | [14] | [15]
active: [4] 47.9 µM | [11] 46.1 µM and 33.1 µM | [12] 37 µM and 16.5 µM | [13] 65.5 µM | [14] 62.3 µM | [16] 90.8 µM
